In PubChem BioAssay:
Activity calls are given as the source filed them. Unless noted, how the calls were made is not given here.

Experiments:
[1] = tested on: XIP peptide (Xip251-270) binding; test: XIP fragment 251-270 binding compounds – biochemical, small-molecule microarray, fluorescence 635/667 nm, 0.1 µg/mL protein, primary screen (AID 1182); conditions: fluorescent protein binding, 635 nm, higher = more signal, called active from +8 up or from −8 down
XIP peptide (Xip251-270) = test: compounds binding XIP fragment 251-270 – biochemical, small-molecule microarray, fluorescence 635/667 nm, 0.5 µg/mL protein, primary screen (AID 1183); conditions: fluorescence 635 nm, higher = more signal
[2] = blood-stage malaria parasite viability loss – strain 3D7, DAPI fluorescence, 100 nL, primary screen (AID 1184);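 further: parasites grown inside human red blood cells in medium with human serum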; conditions: P. falciparum 3D7 growth, 3 d, higher = more signal
[3] = biological target: Homeobox protein Hox-A13 (Mus musculus) (UniProt Q62424); test: disruptors of Hoxa13 oligonucleotide interaction – biochemical, fluorescence polarization, labeled oligonucleotide, primary screen (AID 1185); conditions: Hoxa13:DNA binding, 15 min, higher = more signal, called active from +8 up or from −8 down
[4] = blockers of DNA damage checkpoint Chk1 activation – imaging, HeLa, hydroxyurea, phospho-Chk1 antibody, percent positive cells, primary screen (AID 1186); conditions: hydroxyurea-induced phospho-Chk1 immunofluorescence imaging, higher = more signal
[5] = blockers of DNA damage checkpoint Chk1 activation – imaging, HeLa, hydroxyurea, phospho-Chk1 nuclear intensity, primary screen (AID 1187); conditions: hydroxyurea-induced phospho-Chk1 immunofluorescence imaging, higher = more signal

Chain of Homeobox protein Hox-A13 (Mus musculus) (Q62424 whole entry, looked up): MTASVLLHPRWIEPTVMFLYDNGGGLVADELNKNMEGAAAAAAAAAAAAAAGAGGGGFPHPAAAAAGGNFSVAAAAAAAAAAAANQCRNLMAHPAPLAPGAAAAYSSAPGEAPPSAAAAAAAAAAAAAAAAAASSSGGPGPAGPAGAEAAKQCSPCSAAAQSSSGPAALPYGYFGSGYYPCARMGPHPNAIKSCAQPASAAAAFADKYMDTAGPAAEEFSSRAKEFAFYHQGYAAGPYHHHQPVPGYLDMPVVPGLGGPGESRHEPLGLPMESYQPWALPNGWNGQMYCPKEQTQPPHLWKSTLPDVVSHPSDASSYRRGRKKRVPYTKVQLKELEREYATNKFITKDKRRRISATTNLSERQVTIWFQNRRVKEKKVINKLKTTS

SMILES | composite z-score [1] | composite z-score (XIP peptide (Xip251-270)) | z-score [2] | z-score [3] | z-score [4] | z-score [5]
CC(C)NC(=O)[C@@]1(C)c2ccccc2C(=O)N(Cc2ccccc2)[C@H]1c1ccc(CO)cc1 | 0.0062 (inactive) | 0.875 | -0.321 | -2.37 (inactive) | -0.471 (inactive) | -0.429 (inactive)
COC(=O)[C@@]1(Cc2ccccc2)[C@H]2c3cc(C(=O)N(C)C)n(Cc4ccc(S(C)(=O)=O)cc4)c3C[C@H]2CN1C(=O)c1ccccc1 | 1.22 (inactive) | 0.721 | -1.5 | -5.44 (inactive) | 0.492 (inactive) | 0.38 (inactive)
CCOC(=O)C1=CC[C@@H](c2ccc(OC)cc2)N(S(=O)(=O)c2ccc(C)cc2)[C@H]1c1ccc(C)cc1 | 0.3 (inactive) | 0.44 | 0.869 | -0.57 (inactive) | -0.0113 (inactive) | -0.5 (inactive)
CCOC(=O)C1=C[C@@H](C(C)(C)C)N(S(=O)(=O)c2ccc(C)cc2)[C@H]1c1ccc(C#N)cc1 | -0.331 (inactive) | 0.662 | -1.82 | -0.543 (inactive) | 0.892 (inactive) | 1.21 (inactive)
C=C(COC)/C(=C/C[C@@H](OC(C)=O)c1ccccc1OCCO)c1cnc2ccccc2c1 | 0.534 (inactive) | 0.69 | -2.92 | -5.76 (inactive) | -0.5 (inactive) | -0.376 (inactive)
C[C@@H]1ON(c2ccccc2)[C@H](c2ccccc2)[C@H]1C(=O)O | -0.117 (inactive) | 0.0627 | -0.413 | -0.711 (inactive) | 0.0099 (inactive) | 0.203 (inactive)
C=CCN1C(=O)[C@]2(O[C@H](CCn3cc([C@H](O)c4ccccc4)nn3)[C@@H]([Si](C)(C)c3ccc(OC)cc3)[C@@H]2C)c2cc(NC(=O)c3ccc(OC)cc3)ccc21 | 0.586 (inactive) | 0.309 | -2.77 | -4.56 (inactive) | -0.552 (inactive) | 0.0018 (inactive)
COCCOC(=O)N1C(=O)[C@@]2(c3cc(C#CCC(C(=O)OC)C(=O)OC)ccc31)[C@H](c1ccc(O)cc1)N1[C@H](c3ccccc3)[C@H](c3ccccc3)OC(=O)[C@H]1[C@@H]2C(=O)Nc1nc2ccccc2s1 | 1.49 (inactive) | 0.853 | -1.43 | -2.2 (inactive) | 0.03 (inactive) | 0.0087 (inactive)
O=C(NCc1ccccc1)[C@@H]1c2ccccc2C(=O)N(Cc2ccc(OC(F)(F)F)cc2)[C@H]1c1ccc(CO)cc1 | -0.304 (inactive) | 0.56 | -0.655 | -2.53 (inactive) | 0.0188 (inactive) | 0.243 (inactive)
C=CCC(OC(C)=O)[C@@H]1[C@@H](N(Cc2ccc(-c3cccc(C(F)(F)F)c3)o2)C(=O)Cc2ccc(F)cc2)c2cc(OCCCO)ccc2N1C(=O)Cc1ccc2ccccc2c1 (stereo partly specified) | -0.068 (inactive) | -0.293 | -0.328 | -0.668 (inactive) | 0.19 (inactive) | 0.0472 (inactive)
COC(=O)C1=CC(CCCO)=CC(c2cccs2)N(Cc2cc3c(cc2Br)OCO3)C=C1C(=O)OC (stereo unspecified) | 1.07 (inactive) | 0.763 | -1.26 | -4.49 (inactive) | 0.132 (inactive) | 0.454 (inactive)
C=CC[C@]1(C(=O)NCC(O)CO)COC(c2ccc(OCCCO)cc2)=N1 (stereo partly specified) | -0.933 (inactive) | -1.45 | 0.343 | -4.55 (inactive) | 0.0293 (inactive) | -0.553 (inactive)
O=C1C2C=CC(C(O)c3c(F)cccc3Cl)N(Nc3ccc([N+](=O)[O-])cc3)C2C(=O)N1c1ccccc1 (stereo unspecified) | 1.03 (inactive) | 0.878 | -0.545 | -3.05 (inactive) | 0.982 (inactive) | 1.09 (inactive)
[N-]=[N+]=Nc1ccccc1C[C@@]1(C(=O)NCC(O)CO)N=C(c2ccc(OCCCO)cc2)O[C@@H]1c1ccccc1 (stereo partly specified) | 0.105 (inactive) | 0.75 | -1.45 | -5.72 (inactive) | -0.416 (inactive) | -0.145 (inactive)
C=CCNC(=O)[C@H]1[C@@H]2C(=O)O[C@@H](c3ccccc3)[C@@H](c3ccccc3)N2[C@@H](c2ccccc2OCCO)[C@]12C(=O)N(C(=O)OCCOC)c1ccc(C#Cc3ccc(OC)cc3)cc12 | 0.559 (inactive) | 0.807 | -2.16 | -0.0717 (inactive) | 0.0629 (inactive) | 0.539 (inactive)
COCCOC(=O)N1C(=O)[C@@]2(c3cc(C#CCCO)ccc31)[C@H](c1ccc(OCCO)cc1)N1[C@H](c3ccccc3)[C@H](c3ccccc3)OC(=O)[C@H]1[C@@H]2C(=O)N1CCCCCCC1 | 0.788 (inactive) | 0.614 | -2.1 | -4.34 (inactive) | 0.197 (inactive) | 0.476 (inactive)
COc1ccc(C(=O)Nc2cccc(CN3C(=O)[C@]4(O[C@H](CC(=O)N5Cc6ccccc6C[C@H]5CO)[C@@H]([Si](C)(C)c5ccc(OC)cc5)[C@@H]4C)c4ccccc43)c2)cc1 | -0.335 (inactive) | 0.697 | -2.94 | -2.35 (inactive) | 1.01 (inactive) | 0.835 (inactive)
COC(=O)C(CC#Cc1ccc2c(c1)[C@]1(C(=O)N2)[C@H](C(=O)NC[C@H](O)c2ccccc2)[C@H]2C(=O)O[C@H](c3ccccc3)[C@H](c3ccccc3)N2[C@@H]1c1ccccc1OCCO)C(=O)OC | 0.0226 (inactive) | 0.654 | -2.33 | -1.39 (inactive) | 0.0062 (inactive) | 0.0197 (inactive)
COc1ccc(C(O)C2C=CC3C(=O)N(C)C(=O)C3N2N(c2ccccc2)c2ccccc2)cc1 (stereo unspecified) | 0.195 (inactive) | 0.512 | -0.459 | -6.57 (inactive) | 0.45 (inactive) | -0.508 (inactive)
C=C(CCCC)C(=O)CC[C@H](OC(=O)c1ccccc1-c1ccccc1C(=O)O)c1ccc(OCCO)cc1 | 2.21 (inactive) | 0.546 | -3.08 | -6.36 (inactive) | 0.0505 (inactive) | -0.0839 (inactive)
C=CCC(OC(C)=O)[C@@H]1[C@@H](N(Cc2cccc3ccccc23)C(=O)c2ccc(-c3ccccc3)cc2)c2cc(OCCCO)ccc2N1C(=O)Cc1ccc2ccccc2c1 (stereo partly specified) | -0.419 (inactive) | -0.347 | 0.0788 | -0.896 (inactive) | 0.547 (inactive) | 0.582 (inactive)
NC(=O)N1C(=O)C2C(C1=O)C1C=C(CCCO)C2C(c2ccc(CN3CCCC3)cc2)N1Cc1cc2c(cc1Br)OCO2 (stereo unspecified) | 0.224 (inactive) | -0.0073 | -0.459 | -4.36 (inactive) | 0.504 (inactive) | 0.519 (inactive)
COc1ccc(C(=O)Nc2cccc(CN3C(=O)[C@@]4(O[C@@H](CC(=O)N5CCC[C@H]5CO)[C@H]([Si](C)(C)c5ccc(OC)cc5)[C@H]4C)c4ccccc43)c2)cc1 | 0.802 (inactive) | 0.639 | -2.16 | -2.8 (inactive) | -0.142 (inactive) | 0.071 (inactive)
COc1ccc(C(O)C2C=CC3C(=O)N(c4ccccc4)C(=O)C3N2Nc2ccc([N+](=O)[O-])cc2)c2ccccc12 (stereo unspecified) | 0.314 (inactive) | 0.685 | -1.32 | -0.935 (inactive) | 0.219 (inactive) | -0.404 (inactive)
O=C1O[C@@H](c2ccccc2)[C@@H](c2ccccc2)N2[C@@H](c3ccc(OCCO)cc3)[C@]3(C(=O)Nc4ccc(C#CC5(O)CCCCCC5)cc43)[C@@H](C(=O)O)[C@H]12 | 2.23 (inactive) | 0.688 | -0.0628 | -6.03 (inactive) | -0.167 (inactive) | 0.0604 (inactive)
O=C1O[C@@H](c2ccccc2)[C@@H](c2ccccc2)N2[C@@H](c3ccccc3OCCO)[C@]3(C(=O)Nc4ccc(C#CCCO)cc43)[C@@H](C(=O)NC[C@H](O)c3ccccc3)[C@H]12 | 0.798 (inactive) | 0.816 | -1.81 | -3.98 (inactive) | 0.0469 (inactive) | 0.144 (inactive)
